Measured values published in PubChem BioAssay AID1159580 (chemical genetic matrix, 2015).
The whole screen tested about 5,500 compounds, of which about 2,000 (36%) were called active. Inconclusive results (about 18%) are left out. Cut-off read from the data, not from the text of the source: active = normalized growth mostly below about 0.91 (no sharp cut-off); inconclusive = no clear call, values can overlap the other calls; inactive = mostly above about 0.92. The list shows a part of the results.

Experiment: chemical genetic growth profiling, strain panel (AID 1159580);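 note: tested at 20 µM; growth read once vehicle control cultures reached saturation at 30 °C; 1 = growth at the plate median or of vehicle wells; lower values mean less growth of the strain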
Settings: S. cerevisiae deletion strains, growth OD

Measured: normalized growth

O=c1[nH]c2ccccc2n1CCCN1CCN(C(c2ccccc2)c2ccccc2)CC1
inactive: locus YAL040C, strain CLN3, hits give low values 1.02 | locus YCL061C, strain MRC1 (second series), hits give low values 1 | locus YDR150W, strain NUM1, hits give low values 1.01 | locus YDR363W, strain ESC2, hits give low values 1.01 | locus YER002W, strain NOP16, hits give low values 1.07 | locus YGR078C, strain PAC10, hits give low values 1.02 | locus YJR075W, strain HOC1, hits give low values 1 | locus YMR307W, strain GAS1, hits give low values 1.03 | locus YNL175C, strain NOP13, hits give low values 1.04 | locus YNL197C, strain WHI3, hits give low values 1.04 | locus YNL224C, strain SQS1, hits give low values 1.04 | locus YNL322C, strain KRE1, hits give low values 1.01 | locus YOR083W, strain WHI5 (second series), hits give low values 0.92 | locus YPL055C, strain LGE1, hits give low values 1.02 | locus YPL241C, strain CIN2, hits give low values 1
active: locus YNL128W, strain TEP1, hits give low values 1.19 [resistant]
